Compound activity: PubChem, National Center for Advancing Translational Sciences (NCATS)
The entries come from a sample that favours hits as a whole.
Sm TGR inh = blocks Schistosoma mansoni thioredoxin glutathione reductase | purified TGR, DTNB reduction, TNB absorbance 405 nm | Potency, µM (top dose mostly 114 µM), hits mostly inhibitors | 3% of 360,000 active | AID 485364; further: nearly all actives have a fitted effect of over 60% in size
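Kinetic colorimetric format: TGR-catalysed, NADPH-driven DTNB reduction monitored via TNB absorbance. Enzyme dispensed at 20 nM; compound exposure 15 min at room temperature before reaction start.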
Shiga inhibitor = blocks Shiga toxin action in Vero cells | Vero cells, Shiga toxin protein synthesis inhibition reporter | inhibition, % at 38.7 µM | 9.2% of 290,000 active; in the data active means inhibition mostly above about 28%, no sharp cut-off; inactive means mostly below about 43%
TbPYK inhibitor = T. brucei pyruvate kinase inhibition; AID 624173; 0.12% of 410,000 active; Potency, µM (top dose mostly 76.8 µM), most hits filed as inhibitors; TbPYK enzyme, Kinase-Glo Plus ATP luminescence, 45 min; further: nearly all actives have a fitted effect of over 50% in size
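Luminescence from Kinase-Glo Plus, added after a 45-minute room-temperature reaction, served as the end-point read-out. The enzyme and substrate were preincubated with compound before ADP (130 uM final) initiated turnover. Concentration-effect curves came from normalized qHTS data.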
CHX counter = affects cycloheximide protein synthesis inhibition readout, counter-screen; 12% of 300,000 active; max response, %; AID 2314; cell reporter, cycloheximide protein synthesis inhibition counterscreen; in the data active means max response mostly above about 13%, no sharp cut-off; inactive means mostly below about 14%; further: read at 38.3 µM for the half of the compounds with a filed dose
FBPA Giardia inh = blocks Giardia fructose-bisphosphate aldolase activity | Potency, µM (highest dose often 59.6 µM), hits mostly inhibitors | 0.71% of 290,000 active | A8B2U2 | purified Giardia FBPA; further: nearly all actives have a fitted effect of over 55% in size
Target sequence (A8B2U2 whole entry, looked up): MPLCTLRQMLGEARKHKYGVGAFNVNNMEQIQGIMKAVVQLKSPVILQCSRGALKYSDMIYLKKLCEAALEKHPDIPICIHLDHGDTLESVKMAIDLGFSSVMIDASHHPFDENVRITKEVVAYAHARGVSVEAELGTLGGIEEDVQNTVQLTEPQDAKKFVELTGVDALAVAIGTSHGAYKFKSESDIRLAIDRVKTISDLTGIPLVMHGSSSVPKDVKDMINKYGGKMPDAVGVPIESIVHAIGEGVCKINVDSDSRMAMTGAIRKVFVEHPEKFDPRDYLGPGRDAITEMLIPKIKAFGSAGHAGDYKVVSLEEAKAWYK
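40 nM FBPA preincubated 10 min at RT with compound (up to 57.5 uM final), then substrate plus GAPDH/TPI/NAD/arsenate coupling and diaphorase/resazurin added. Fluorescence read after 20 min at RT, 525/598 nm.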
LmPK inhibitor = blocks Leishmania mexicana pyruvate kinase activity; Q27686; purified LmPK, Kinase-Glo ATP luminescence, 1 h; 0.37% of 290,000 active; Potency, µM (highest dose often 57.5 µM), usual class: inhibitors
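Pyruvate kinase activity monitored as ATP production (luciferase luminescence). Conditions: 0.1 nM enzyme, 0.5 mM PEP, 0.1 mM ADP, 1 h, RT; normalized against uninhibited and no-enzyme wells.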
A number is an active result; n = inactive; u = inconclusive; x = no result shown. Unless noted, the call rests on the fitted dose curve; in most records, active means well fitted curve in the direction sought with a large enough effect; inconclusive means small, poorly fitted or top-dose-only effect, or another doubt; inactive means no such curve, though single readings can be large; an effect the other way counts as inactive or inconclusive.

SMILES | Sm TGR inh | Shiga inhibitor | TbPYK inhibitor | CHX counter | FBPA Giardia inh | LmPK inhibitor
CCCN(CC(=O)Nc1ccccc1C)C(=O)COc1c(C)cccc1C | n | x | n | x | x | x
CN(C)c1ccc(C(=O)C(=O)c2ccccc2)cc1 | n | 67 | n | 49 | n | n
CCCCn1c(SCC(=O)NCc2ccco2)nc2cc(S(N)(=O)=O)ccc21 | 50µM | n | n | n | n | n
COc1cc2c(cc1NC(=O)c1cccc(S(=O)(=O)N(C)C)c1)oc1ccccc12 | n | 67 | n | 25 | n | n
Cc1ccc2nc(SCC(=O)Nc3ccc4c(c3)OCCO4)[nH]c2c1 | n | n | n | 26.4 | n | n
Cc1ccccc1NC(=O)c1nnn(-c2ccc3c(c2)OCCO3)c1N | n | 80 | n | 53 | x | n
CCOC(=O)c1cc(-c2ccc(C)o2)nn1CCC#N | 17.8µM | n | n | n | n | n
Cc1ccc(NC2=C/C(=N/S(=O)(=O)c3cccs3)c3ccccc3C2=O)cc1C | n | 50 | n | 31 | u | n
CC(C)=CCc1c(O)cc(O)c2c1OC(c1ccc(O)cc1)CC2=O (configuration not stated) | x | x | n | x | x | x
COC(=O)c1cc(NCc2ccc3c(c2)OCO3)ccc1N1CCOCC1 | 50.1µM | n | n | n | u | n
O=C(O)c1ccccc1C(=O)Nc1ccc(Oc2ccccc2)cc1 | n | n | n | n | n | n
CCN(CC)c1ccc(/C=N\NC(=O)c2cccc3cc[nH]c23)cc1 | n | 43 | n | 32 | n | n
Cc1ccc(Cl)cc1-n1ncc2c(N3CCN(Cc4ccccc4)CC3)ncnc21 | n | x | n | x | x | x
Cc1nc(-c2ccc(S(=O)(=O)Nc3cc(Cl)ccc3C)cc2)co1 | n | x | n | x | x | x
COc1ccc(CC(=O)O/N=C(\N)c2ccc(OC)cc2)cc1 | n | 71 | n | 64 | n | n
CC1=CC(=C2C(=O)c3ccccc3C2=O)C=C(C)N1Cc1ccco1 | 39.8µM | 65.7 | n | 37.0 | n | n
Cc1ccc(OCC(=O)N/N=C\c2ccc(O)c([N+](=O)[O-])c2)c([N+](=O)[O-])c1 | n | n | n | n | n | n
CN1CCN(C(=O)c2cc(COc3ccc(F)cc3Cl)on2)CC1c1ccccc1 (configuration not stated) | n | n | n | n | n | n
O=C(CN1CCCN(Cc2ccccc2Cl)S1(=O)=O)Nc1ccc2c(c1)OCCO2 | n | x | n | x | x | x
COc1ccc(OCC(=O)Nc2ccc3c(c2)OCO3)cc1 | n | n | n | n | n | n
COc1cc(C(=O)OCCN2CCOCC2)cc(OC)c1OC | n | n | n | n | n | n
CC(NC(=O)c1ccc2c(c1)sc1nc(-c3ccccc3)cn12)C12CC3CC(CC(C3)C1)C2 (configuration not stated) | n | x | n | x | x | x
CC1=C(c2ccc(NN=C(C#N)C#N)cc2)NNC(=O)C1 | x | x | n | x | x | x
COc1ccc(Oc2ncc3nc(-c4ccc(OC)cc4)c(=O)n(C4CC4)c3n2)cc1 | x | x | x | x | n | x
c1csc(C2=NNC(=NC3CCCCC3)SC2)c1 | n | 75 | n | 37 | n | n
SMILES | Sm TGR inh | Shiga inhibitor | TbPYK inhibitor | CHX counter | FBPA Giardia inh | LmPK inhibitor
CCOc1ccc(OCC)c(NC(=O)Cn2nc(CC)n3c(cc4sccc43)c2=O)c1 | n | x | n | x | x | x
O=C(NC(=S)Nc1ccc(N2CCOCC2)c(Cl)c1)C(c1ccccc1)c1ccccc1 | n | n | n | n | n | n
Cc1csc(SCCN2C(=O)c3ccccc3C2=O)n1 | n | 102 | n | 40 | n | n
CCCn1c(C)nc2c(c1=O)c1nc3ccccc3nc1n2CCC1=CCCCC1 | n | n | n | n | n | n
COc1ccc(-c2c(C)nc3c(-c4ccc(F)cc4)cnn3c2N)cc1 | n | 53 | n | 66 | n | n
COc1ccccc1CNc1ncnc2ccc(-c3ccccc3C#N)cc12 | x | x | x | x | n | x
COc1ccc(CCNC(=O)[C@H](C)N2C(=O)N3CCc4c([nH]c5ccccc45)[C@@]3(C)C2=O)cc1 | n | n | n | n | n | n
C=CCn1c(-c2ccccc2)n[nH]c1=S | n | n | u | n | n | n
COc1cc(C=O)ccc1OC(=O)c1ccncc1 | u | n | n | n | n | n
CN(C)/C=N/c1cnc(C(=O)c2ccc(Cl)cc2)n1C | n | 83 | n | 45 | n | n
CCOC(=O)c1csc(-c2ccc3c(c2)CCO3)n1 | n | 59 | n | 41 | n | n
O=C(CCS(=O)(=O)c1ccc(Br)cc1)NCCc1ccccc1 | 50µM | n | n | n | n | n
